The supplement of paper PMC12532568
Structures can show the parent of a compound that is named as a salt.

Test system: Danio rerio larvae Tg(actc1b:ZsGreen-LC3), 3 dpf
Assay: LC3 puncta relative area vs vehicle, without NH4Cl (log2 fold change); higher = more autophagosomes
Details: 10 µM; treatment time 16 h; NH4Cl: none
Procedure: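 Transgenic Tg(actc1b:ZsGreen-map1lc3) zebrafish larvae (2 dpf) were treated for 16 h with Tocris library compounds at 10 µM (n = 12 larvae per compound). Skeletal-muscle LC3 puncta area relative to body area was measured by high-content confocal imaging before and after 4 h of 100 mM NH4Cl (autophagic flux), normalised to vehicle (DMSO), and reported as log2 fold change.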

Compound	LC3 puncta (log2)
CCCCCCN(CCCCCC)C(=O)Cc1c(-c2ccc(F)cc2)[nH]c2ccccc12	0.084
N[C@@H](CSS(=O)(=O)O)C(=O)O [S-Sulfo-L-cysteine sodium salt]	-0.101
CNCCCCOc1ccccc1Cc1ccccc1 [Bifemelane]	0.531
O=C1CC2(CCCC2)CC(=O)N1CCCCNCC1COc2ccccc2O1 (stereo not given)	-0.00847
NS(=O)(=O)c1cc2c(cc1Cl)NC(C1CC3C=CC1C3)NS2(=O)=O (stereo not given) [Cyclothiazide]	-0.147
CC(N)(Cc1ccc(O)c(O)c1)C(=O)O (stereo not given)	0.269
O=C(NCCCN1CCCCCC1)C(c1ccccc1)C1CCCCC1 (stereo not given)	0.0552
CCC(C)N(C)C(=O)c1cc2ccccc2c(-c2ccccc2Cl)n1 (stereo not given)	-0.0562
COc1cc(N)c(Cl)cc1C(=O)OCCCN1CCCCC1	-0.0084
CC1=NN(c2ccccc2)C(=O)C1 [Edaravone]	0.377
c1ccc2oc(C3=NCCN3)cc2c1 [2-BFI hydrochloride]	0.0586
CC(=O)N[C@@H](CC(=O)N[C@@H](CCC(=O)O)C(=O)O)C(=O)O [Spaglumic acid]	-0.106
O=C(O)C1=CCCNC1 [Guvacine hydrochloride]	-0.168
COc1ccccc1N1CCN(CC(O)COc2cccc3ccccc23)CC1 (stereo not given) [Naftopidil dihydrochloride]	-0.0568
O=C(OCCN1CCOCC1)C1(c2ccccc2)CCCCC1 [PRE-084 hydrochloride]	0.215
S=C(S)N1CCCC1 [Pyrrolidinedithiocarbamate ammonium]	0.439
COc1ccc2[nH]c(-c3ccccc3)c(CCNC(C)=O)c2c1 [2-Phenylmelatonin]	0.513
COC(=O)C1=C(C)NC(C)=C(C(=O)OCCSc2ccccc2)C1C (stereo not given)	0.00326
c1ccc(CN(CC2=NCCN2)c2ccccc2)cc1 [Antazoline hydrochloride]	0.664
NC(N)=NC(N)=Nc1cccc(Cl)c1 [m-Chlorophenylbiguanide hydrochloride]	0.136

Compound	LC3 puncta (log2)
CC(C)[C@H]1CC[C@H](C(=O)N[C@H](Cc2ccccc2)C(=O)O)CC1 [Nateglinide]	0.316
CCCC[C@@H](C=O)NC(=O)[C@H](CC(C)C)NC(=O)OCc1ccccc1 [Calpeptin]	1.15
CNC(=O)c1cc2c(cn1)[nH]c1ccccc12	0.13
CC1=C(/C=C/C(C)=C/C=C/C(C)=C/C(=O)O)C(C)(C)CCC1 [Retinoic acid]	0.44
O=C(O)c1cc(O)c2ccc(Cl)cc2n1 [7-Chlorokynurenic acid]	0.0331
CC(Cc1ccc(O)c(O)c1)(NN)C(=O)O [(S)-(-)-Carbidopa]	0.0108
COc1ccccc1N1CCN(CCCCN2C(=O)c3ccccc3C2=O)CC1 [NAN-190 hydrobromide]	0.201
CC(C(O)c1ccc(O)cc1)N1CCC(Cc2ccccc2)CC1 (stereo not given) [Ifenprodil hemitartrate]	-0.219
CN1CCN(C2=Cc3ccccc3Oc3ccc(Cl)cc32)CC1	0.742
OCCN(CCO)c1nc(N2CCCCC2)c2nc(N(CCO)CCO)nc(N3CCCCC3)c2n1 [Dipyridamole]	-0.714
NCC(O)(CS(=O)(=O)O)c1ccc(Cl)cc1 (stereo not given) [2-Hydroxysaclofen]	0.46
CC(C)(C)NC[C@H](O)COc1nsnc1N1CCOCC1 [(S)-Timolol maleate]	0.305
O=C(O)c1cc(=O)c2c(Cl)cc(Cl)cc2[nH]1 [5,7-Dichlorokynurenic acid]	-0.0706
C=C1C(=O)O[C@H]2[C@H]1CC/C(C)=C/CC[C@@]1(C)O[C@@H]21 [Parthenolide]	0.0168
CCOC(=O)C1=C(C)NC(C)=C(C(=O)OC)C1c1cccc([N+](=O)[O-])c1 (stereo not given) [Nitrendipine]	0.107
CC1(C(=O)O)NCCc2cc(O)c(O)cc21 (stereo not given) [Salsolinol-1-carboxylic acid]	0.463
Cc1ccc2c(c1)c1c3n2CCNC3CCC1 (stereo not given) [Pirlindole mesylate]	0.028
O=c1nc2ccccc2c2n1CC(CN1CCN(c3ccccc3)CC1)N2 (stereo not given)	0.0176
N[C@H](C(=O)O)c1cc(O)cc(O)c1	0.537
c1ccc2sc(N3CCN(Cc4ccc5c(c4)OCO5)CC3)nc2c1 [2-[1-(4-Piperonyl)piperazinyl]benzothiazole]	0.135
